Results published in PubChem BioAssay (NCI).
About 83,000 compounds went through this panel and 20% of them were active in at least one assay; those are over-represented in the sample as a whole.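 The test compound was applied at a single concentration to cells in 96-well plates for 48 hours, and percent growth was recorded.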 Unmarked numbers belong to inactive results. Calls of active or inactive are those of the source. How the source made its calls: active means growth percent below 10; inactive means the rest.

Legend:
Assay in all cases: NCI-60 one-dose screen, 48 h (100 = growth as untreated, 0 = no growth, -100 = all killed)
Details in all cases: 10 µM unless noted
[1] = tested on: NCI-H23 lung
[2] = tested on: NCI-H226 lung
[3] = tested on: NCI-H322M lung
[4] = tested on: HOP-62 NSCLC
[5] = tested on: NCI-H460 lung
[6] = tested on: HOP-92 NSCLC
[7] = tested on: NCI-H522 lung
[8] = tested on: A549/ATCC NSCLC
[9] = tested on: 786-0 renal
[10] = tested on: COLO 205 colon
[11] = tested on: DU-145 prostate
[12] = tested on: K-562 leukemia
[13] = tested on: MALME-3M melanoma
[14] = tested on: MDA-MB-231 breast
[15] = tested on: RXF 393 renal
[16] = tested on: SF-268 CNS
[17] = tested on: SF-295 CNS
[18] = tested on: SF-539 CNS
[19] = tested on: UACC-257 melanoma
[20] = tested on: M14 melanoma

COc1ccc(-c2csc(NC(=O)CN3CCN(CCO)CC3)n2)cc1NS(=O)(=O)c1cccc2c(N(C)C)cccc12
growth [1]: 88.1%
growth [2]: 92.5%
growth [3]: 89.9%
growth [4]: 79.9%
growth [5]: 67.1%
growth [6]: 50.7%
growth [7]: 79%
growth [8]: 75.7%
growth [9]: 57.7%
growth [10]: 62%
growth [11]: 78.4%
growth [12]: 23.1%
growth [13]: -67.9% (active)
growth [14]: 71.9%
growth [15]: 57.7%
growth [16]: 81.2%
growth [17]: 29.7%
growth [18]: 65.7%
growth [19]: 68.4%
growth [20]: -73.6% (active)

CCCN1C(=O)/C(=c2\sc3n(c2=O)C2C(NN=3)N(CC)C(=O)N2CC)c2ccccc21 (stereo not given)
growth [1]: 37.8%
growth [2]: 57.1%
growth [3]: 53.1%
growth [4]: 45.8%
growth [5]: 5.57% (active)
growth [6]: 67.7%
growth [7]: 1.15% (active)
growth [8]: 26.2%
growth [9]: 36.5%
growth [10]: 17.5%
growth [11]: 13.6%
growth [12]: 9.52% (active)
growth [13]: 45.4%
growth [14]: 13.9%
growth [15]: 17.3%
growth [16]: 58.7%
growth [17]: 7.46% (active)
growth [18]: -17% (active)
growth [19]: 24.5%
growth [20]: 17.5%

C=C(C)[C@@H]1CC[C@]2(C)[C@H](CC(=O)N[C@H]3[C@@H]4C[C@](C)(C(=O)OC)CC[C@]4(C)CC[C@]32C)[C@@]1(C)CCC#N
growth [1]: 92.7%
growth [2]: 78.1%
growth [3]: 103%
growth [4]: 110%
growth [5]: 96.8%
growth [6]: 69.3%
growth [7]: 71.3%
growth [8]: 94.2%
growth [9]: 107%
growth [10]: 86.9%
growth [11]: 94.4%
growth [12]: 50.3%
growth [13]: 86.7%
growth [14]: 79.7%
growth [15]: 83%
growth [16]: 81.2%
growth [17]: 81.2%
growth [18]: 95.9%
growth [19]: 83.7%
growth [20]: 86.8%

CC(=O)c1nn(-c2ccccc2)/c(=N/N=Cc2cn(-c3ccccc3)nc2-c2cc3ccccc3oc2=O)s1
growth [1]: 109%
growth [2]: 105%
growth [3]: 93.2%
growth [4]: 101%
growth [5]: 117%
growth [6]: 94.7%
growth [7]: 95.6%
growth [8]: 102%
growth [9]: 105%
growth [10]: 117%
growth [11]: 107%
growth [12]: 98.5%
growth [13]: 104%
growth [14]: 82.6%
growth [15]: 111%
growth [16]: 104%
growth [17]: 103%
growth [18]: 99.6%
growth [19]: 108%
growth [20]: 97.4%

CCCCCC#CC1OC23CCCCC2C(C#N)(C(=N)O3)C1(C#N)C#N (stereo not given)
growth [1]: 101%
growth [2]: 97.4%
growth [3]: 98.3%
growth [4]: 98.8%
growth [5]: 99.8%
growth [6]: 90.4%
growth [7]: 77.5%
growth [8]: 75.6%
growth [9]: 91.4%
growth [10]: 117%
growth [11]: 102%
growth [12]: 84%
growth [13]: 98%
growth [14]: 95.8%
growth [15]: 105%
growth [16]: 102%
growth [17]: 98.5%
growth [18]: 100%
growth [19]: 78.6%
growth [20]: 93.7%

CCCCC1=C(Br)C(=O)c2nc(C)ccc2C1=O
growth [1]: 92.8%
growth [2]: 91.2%
growth [3]: 88.8%
growth [4]: 89.9%
growth [5]: 98.8%
growth [6]: -8.03% (active)
growth [7]: 62.5%
growth [8]: 92%
growth [9]: 95.2%
growth [10]: 37.1%
growth [11]: 101%
growth [12]: 34%
growth [13]: 83.6%
growth [14]: 80.9%
growth [15]: 90.4%
growth [16]: 92.8%
growth [17]: 103%
growth [18]: 92.6%
growth [19]: 94%
growth [20]: 96%

COc1ccc(C/C(C)=C(/c2ccc(OCCN3CCCCCC3)cc2)c2ccc(OC(=O)c3ccccc3)cc2)cc1
growth [1]: 109%
growth [2]: 110%
growth [3]: 102%
growth [4]: 91.3%
growth [5]: 110%
growth [6]: 105%
growth [7]: 75.6%
growth [8]: 97.5%
growth [9]: 96.8%
growth [10]: 113%
growth [11]: 114%
growth [12]: 89.7%
growth [13]: 104%
growth [14]: 104%
growth [15]: 124%
growth [16]: 106%
growth [17]: 96.1%
growth [18]: 96.8%
growth [19]: 100%
growth [20]: 95.3%

COc1ccc(/C=N/NC(=O)CN2CCN(c3cc4c(cc3F)c(=O)c(C(=O)O)cn4C3CC3)CC2)cc1O
growth [1]: 103%
growth [2]: 112%
growth [3]: 102%
growth [4]: 98.9%
growth [5]: 105%
growth [6]: 91.8%
growth [7]: 80.8%
growth [8]: 99.5%
growth [9]: 101%
growth [10]: 112%
growth [11]: 102%
growth [12]: 86.2%
growth [13]: 109%
growth [14]: 92.8%
growth [15]: 103%
growth [16]: 87.7%
growth [17]: 104%
growth [18]: 101%
growth [19]: 89.5%
growth [20]: 101%

COc1ccc2nc3cc(Cl)ccc3c(NCCCNCCC(C)O)c2c1 (stereo not given)
growth [1]: -48.8% (active)
growth [2]: -3.4% (active)
growth [3]: -24.8% (active)
growth [4]: -8.19% (active)
growth [5]: -53.5% (active)
growth [6]: -23.7% (active)
growth [7]: -34.3% (active)
growth [8]: -17.6% (active)
growth [9]: -49.5% (active)
growth [10]: -77.7% (active)
growth [11]: -16.2% (active)
growth [12]: -18.1% (active)
growth [13]: -76.1% (active)
growth [14]: -47.5% (active)
growth [15]: -67.6% (active)
growth [16]: -25.9% (active)
growth [17]: -11.9% (active)
growth [18]: -56.9% (active)
growth [19]: -83.9% (active)
growth [20]: -82% (active)

COc1ccc(/C=C/C(=O)c2cc3c(N)c(C(=O)Nc4ccccc4)sc3nc2C)cc1
growth [1]: 28.8%
growth [2]: 42.7%
growth [3]: 35.9%
growth [4]: 32.9%
growth [5]: -1.05% (active)
growth [6]: 40.6%
growth [7]: -17.9% (active)
growth [8]: 16.8%
growth [9]: 20.2%
growth [10]: -17.4% (active)
growth [11]: 10.9%
growth [12]: 14.7%
growth [13]: 58.1%
growth [14]: 13.3%
growth [15]: -19.2% (active)
growth [16]: 22.6%
growth [17]: 11.6%
growth [18]: -27.3% (active)
growth [19]: 69.5%
growth [20]: 6.3% (active)

O=C(c1cccc(Br)c1)N1CCN(c2ccnc3cc(Cl)ccc23)CC1
growth [1]: 79.7%
growth [2]: 87.3%
growth [3]: 92%
growth [4]: 95.3%
growth [5]: 100%
growth [6]: 78.7%
growth [7]: 45.1%
growth [8]: 73.8%
growth [9]: 71.9%
growth [10]: 93.7%
growth [11]: 93.3%
growth [12]: 68.1%
growth [13]: 94.3%
growth [14]: 91.7%
growth [15]: 87%
growth [16]: 91.5%
growth [17]: 87%
growth [18]: 96.9%
growth [19]: 85.8%
growth [20]: 98.6%

Cc1ccc(C(=O)Nc2ccc(CN3CCN(C)CC3)c(C(F)(F)F)c2)cc1C#Cc1cnc(N)cc1C#N
growth [1]: -40.7% (active)
growth [2]: 9.78% (active)
growth [3]: 12.4%
growth [4]: -69.7% (active)
growth [5]: -80.7% (active)
growth [6]: -39.8% (active)
growth [7]: -72.7% (active)
growth [8]: -84.7% (active)
growth [9]: -73.8% (active)
growth [10]: -64.9% (active)
growth [11]: -53.1% (active)
growth [12]: -41.5% (active)
growth [13]: -79.2% (active)
growth [14]: -67% (active)
growth [15]: -88.6% (active)
growth [16]: -14.7% (active)
growth [17]: -68.1% (active)
growth [18]: -94.8% (active)
growth [19]: -23.6% (active)
growth [20]: -80.8% (active)

c1cc(NCCCCN2CCOCC2)c2ccc3c(ccc4c(NCCN5CCOCC5)ccnc43)c2n1
growth [1]: 70.7%
growth [2]: 79.6%
growth [3]: 72.9%
growth [4]: 81.5%
growth [5]: 40.8%
growth [6]: 56.8%
growth [7]: 82.5%
growth [8]: 75.9%
growth [9]: 79.5%
growth [10]: 90.5%
growth [11]: 80.8%
growth [12]: 66.5%
growth [13]: 99.9%
growth [14]: 71%
growth [15]: 72.5%
growth [16]: 101%
growth [17]: 97.9%
growth [18]: 82.3%
growth [19]: 116%
growth [20]: 92.7%

Fc1ccccc1-c1cnn2cc(-c3ccccc3)cnc12
growth [1]: 95.5%
growth [2]: 94.3%
growth [3]: 95.5%
growth [4]: 103%
growth [5]: 98.2%
growth [6]: 100%
growth [7]: 97.7%
growth [8]: 94.2%
growth [9]: 97.2%
growth [10]: 118%
growth [11]: 110%
growth [12]: 83.5%
growth [13]: 109%
growth [14]: 108%
growth [15]: 94.9%
growth [16]: 88.9%
growth [17]: 98.2%
growth [18]: 103%
growth [19]: 110%
growth [20]: 105%
